This passage reports cell viability results from the supplement of paper PMC12808144.

One assay relates to Mel-DCC-11-R. Briefly: cell viability relative to DMSO control (fraction of DMSO control); higher = less cytotoxic, active = 0.8 or less. The note with it: 1 µM; 120 h; vemurafenib co-treatment 0 µM. The gist of the method: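 Patient-derived Mel-DCC-11, its resistant subline Mel-DCC-11-R (alone and with 8 µM of its selecting drug) and NHEM-hTERT immortalized melanocytes were exposed for 120 h to 315 approved anti-cancer drugs at 1 µM in duplicate. Luminescence was read with ATPlite 1step. Viability was normalised to vehicle controls and averaged over duplicates.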
In the case of `O=NN(CCCl)C(=O)NC1CCCCC1` [Lomustine], the cell viability is 0.985 (inactive).
With `CC(=O)O[C@@]12CO[C@@H]1C[C@H](O)[C@@]1(C)C(=O)[C@H](O)C3=C(C)[C@@H](OC(=O)[C@H](O)[C@@H](NC(=O)OC(C)(C)C)c4ccccc4)C[C@@](O)([C@@H](OC(=O)c4ccccc4)[C@H]21)C3(C)C` [Docetaxel], the cell viability was 1.07 (inactive).
On the same count and under the same terms, with `CCCCCCCCCCCCCCCCCCOCC(O)CO` (stereo unspecified) [Batyl alcohol] the figure was 0.92 (inactive); with `COc1ccc(C(Cl)=C(c2ccc(OC)cc2)c2ccc(OC)cc2)cc1` [Chlorotrianisene], 0.86 (inactive); with `COc1cc2c(Oc3ccc4[nH]c(C)cc4c3F)ncnc2cc1OCCCN1CCCC1` [Cediranib], 0.853 (inactive).
As to `COc1cc2nccc(Oc3ccc(NC(=O)C4(C(=O)Nc5ccc(F)cc5)CC4)cc3)c2cc1OC.O=C(O)C[C@H](O)C(=O)O`, the cell viability was 1.05 (inactive).
As to `CCS(=O)(=O)N1CC(CC#N)(n2cc(-c3ncnc4[nH]ccc34)cn2)C1` [Baricitinib], the cell viability is 1 (inactive).
For `Cc1cn(-c2cc(NC(=O)c3ccc(C)c(Nc4nccc(-c5cccnc5)n4)c3)cc(C(F)(F)F)c2)cn1` [Nilotinib], the cell viability was 1.15 (inactive).
On to `O=C(/C=C\n1cnc(-c2cc(C(F)(F)F)cc(C(F)(F)F)c2)n1)NNc1cnccn1` [Selinexor], for which the cell viability was 1.59 (inactive).
For the compound `CCCCCCNC(=O)n1cc(F)c(=O)[nH]c1=O` [Carmofur], the cell viability was 1.12 (inactive).
For `COc1cc2nccc(Oc3ccc(NC(=O)C4(C(=O)Nc5ccc(F)cc5)CC4)cc3)c2cc1OC` [Cabozantinib], the cell viability was 1.1 (inactive).
On to `CC1=C(/C=C/C(C)=C/C=C/C(C)=C/C(=O)O)C(C)(C)CCC1` [Tretinoin], for which the cell viability is 0.946 (inactive).
Regarding `C=C(c1ccc(C(=O)O)cc1)c1cc2c(cc1C)C(C)(C)CCC2(C)C` [Bexarotene], the cell viability is 1.07 (inactive).
On the same count and under the same terms, with `CC=Cc1ccc(OC)cc1` (stereo in doubt) [cis-Anethol] the figure was 1.26 (inactive); with `CC(O)(P(=O)([O-])O)P(=O)([O-])O.[Na+].[Na+]` [Sodium etidronate], 0.787 (active); with `CC(C)=CCC/C(C)=C/CC/C(C)=C/CC/C(C)=C/CC1=C(C)C(=O)c2ccccc2C1=O` [Menatetrenone], 1.11 (inactive).
For the compound `CS(=O)(=O)CCNCc1ccc(-c2ccc3ncnc(Nc4ccc(OCc5cccc(F)c5)c(Cl)c4)c3c2)o1` [Lapatinib], the cell viability was 1.12 (inactive).
On to `Cc1nc(Nc2ncc(C(=O)Nc3c(C)cccc3Cl)s2)cc(N2CCN(CCO)CC2)n1` [Dasatinib], for which the cell viability is 1.59 (inactive).
For `N.N.O=C([O-])C[O-].[Pt+2]` [Nedaplatin], the cell viability was 1 (inactive).
As to `Nc1ccn([C@@H]2O[C@H](CO)[C@@H](O)C2(F)F)c(=O)n1` [Gemcitabine], the cell viability is 0.869 (inactive).
In the case of `CCCCc1nc2cc(/C=C/C(=O)NO)ccc2n1CCN(CC)CC` [Pracinostat], the cell viability is 0.699 (active).
Still for that read-out and setting: the figure for `CNC(=O)c1cc(Oc2ccc(NC(=O)Nc3ccc(Cl)c(C(F)(F)F)c3)c(F)c2)ccn1` [Regorafenib] is 0.909 (inactive).
Consider `Nc1cccc2c1C(=O)N(C1CCC(=O)NC1=O)C2=O` (stereo unspecified) [Pomalidomide], for which the cell viability is 1 (inactive).
As to `COc1cc2c(cc1O)CC[C@@H]1[C@@H]2CC[C@]2(C)[C@@H](O)CC[C@@H]12` [2-Methoxyestradiol], the cell viability is 1.29 (inactive).
For `C=CC(=O)Nc1cccc(Nc2nc(Nc3ccc(N4CCN(C(C)=O)CC4)cc3OC)ncc2C(F)(F)F)c1` [Rociletinib], the cell viability is 0.855 (inactive).
For `CN(CCOc1ccc(CC2SC(=O)NC2=O)cc1)c1ccccn1.O=C(O)/C=C\C(=O)O` (stereo unspecified) [Rosiglitazone maleate], the cell viability was 0.97 (inactive).
On the same count and under the same terms, with `CCc1ccc(CCOc2ccc(CC3SC(=O)NC3=O)cc2)nc1.Cl` (stereo unspecified) [Pioglitazone hydrochloride] the figure was 0.921 (inactive); with `O=c1ccn([C@@H]2O[C@H](CO)[C@@H](O)[C@H]2O)c(=O)[nH]1` [Uridine], 0.931 (inactive).

The assay is the same for the next values; noted with them: 1 µM; 120 h; vemurafenib co-treatment 8 µM.
Take `CC(/C=C/C=C(\C)C(=O)O[C@@H]1O[C@H](CO[C@@H]2O[C@H](CO)[C@@H](O)[C@H](O)[C@H]2O)[C@@H](O)[C@H](O)[C@H]1O)=C\C=C\C=C(C)\C=C\C=C(/C)C(=O)O[C@@H]1O[C@H](CO[C@@H]2O[C@H](CO)[C@@H](O)[C@H](O)[C@H]2O)[C@@H](O)[C@H](O)[C@H]1O` [Crocin]: the cell viability is 1.03 (inactive).
For the compound `N#CC[C@H](C1CCCC1)n1cc(-c2ncnc3[nH]ccc23)cn1` [(R)-Ruxolitinib], the cell viability was 1.03 (inactive).
`CNC(=O)c1cc(Oc2ccc(NC(=O)Nc3ccc(Cl)c(C(F)(F)F)c3)cc2)ccn1` [Sorafenib]: the cell viability was 1.2 (inactive).
The same measure, in the same setting: the figure for `Nc1nc(=O)c2c([nH]1)NCC(CNc1ccc(C(=O)N[C@@H](CCC(=O)[O-])C(=O)[O-])cc1)N2C=O.[Ca+2]` (stereo partly specified) [Calcium folinate] is 1.31 (inactive); for `COc1cc([C@@H]2c3cc4c(cc3[C@@H](O[C@@H]3O[C@@H]5CO[C@@H](c6cccs6)O[C@H]5[C@H](O)[C@H]3O)[C@H]3COC(=O)[C@H]23)OCO4)cc(OC)c1O` [Teniposide] it is 0.638 (active).
As to `Nc1ccn([C@@H]2O[C@H](CO)[C@@H](O)[C@@H]2O)c(=O)n1` [Cytarabine], the cell viability is 0.936 (inactive).
Still for that read-out and setting: the figure for `CC(C)C[C@@H](NC(=O)[C@H](O)[C@@H](N)Cc1ccccc1)C(=O)O.Cl` [Bestatin hydrochloride] is 1.14 (inactive).
Turning to `CO[C@H]1C[C@@H]2CC[C@@H](C)[C@@](O)(O2)C(=O)C(=O)N2CCCC[C@H]2C(=O)O[C@H]([C@H](C)C[C@@H]2CC[C@@H](O)[C@H](OC)C2)CC(=O)[C@H](C)/C=C(\C)[C@@H](O)[C@@H](OC)C(=O)[C@H](C)C[C@H](C)/C=C/C=C/C=C/1C` [Rapamycin], the cell viability is 0.783 (active).
Turning to `O=NN(CCCl)C(=O)NC1CCCCC1` [Lomustine], the cell viability was 1.11 (inactive).
On the same count and under the same terms, the figure for `CC(=O)O[C@@]12CO[C@@H]1C[C@H](O)[C@@]1(C)C(=O)[C@H](O)C3=C(C)[C@@H](OC(=O)[C@H](O)[C@@H](NC(=O)OC(C)(C)C)c4ccccc4)C[C@@](O)([C@@H](OC(=O)c4ccccc4)[C@H]21)C3(C)C` [Docetaxel] is 0.609 (active); for `CCCCCCCCCCCCCCCCCCOCC(O)CO` (stereo unspecified) [Batyl alcohol] it is 0.995 (inactive).
The same measure, in the same setting: with `COc1ccc(C(Cl)=C(c2ccc(OC)cc2)c2ccc(OC)cc2)cc1` [Chlorotrianisene] the figure was 0.833 (inactive).
Consider `COc1cc2c(Oc3ccc4[nH]c(C)cc4c3F)ncnc2cc1OCCCN1CCCC1` [Cediranib], for which the cell viability was 0.728 (active).
For `COc1cc2nccc(Oc3ccc(NC(=O)C4(C(=O)Nc5ccc(F)cc5)CC4)cc3)c2cc1OC.O=C(O)C[C@H](O)C(=O)O`, the cell viability is 0.365 (active).
Same read-out and setting: with `CCS(=O)(=O)N1CC(CC#N)(n2cc(-c3ncnc4[nH]ccc34)cn2)C1` [Baricitinib] the figure was 1.22 (inactive); with `Cc1cn(-c2cc(NC(=O)c3ccc(C)c(Nc4nccc(-c5cccnc5)n4)c3)cc(C(F)(F)F)c2)cn1` [Nilotinib], 1.06 (inactive).
With `O=C(/C=C\n1cnc(-c2cc(C(F)(F)F)cc(C(F)(F)F)c2)n1)NNc1cnccn1` [Selinexor], the cell viability was 0.678 (active).
In the case of `CCCCCCNC(=O)n1cc(F)c(=O)[nH]c1=O` [Carmofur], the cell viability is 1.06 (inactive).
Regarding `COc1cc2nccc(Oc3ccc(NC(=O)C4(C(=O)Nc5ccc(F)cc5)CC4)cc3)c2cc1OC` [Cabozantinib], the cell viability is 0.427 (active).
With `CC1=C(/C=C/C(C)=C/C=C/C(C)=C/C(=O)O)C(C)(C)CCC1` [Tretinoin], the cell viability is 1.19 (inactive).
`C=C(c1ccc(C(=O)O)cc1)c1cc2c(cc1C)C(C)(C)CCC2(C)C` [Bexarotene]: the cell viability is 1.59 (inactive).
In the case of `CC=Cc1ccc(OC)cc1` (stereo in doubt) [cis-Anethol], the cell viability was 0.591 (active).
For `CC(O)(P(=O)([O-])O)P(=O)([O-])O.[Na+].[Na+]` [Sodium etidronate], the cell viability was 0.91 (inactive).
Consider `CC(C)=CCC/C(C)=C/CC/C(C)=C/CC/C(C)=C/CC1=C(C)C(=O)c2ccccc2C1=O` [Menatetrenone], for which the cell viability is 1.18 (inactive).
On the same count and under the same terms, with `CS(=O)(=O)CCNCc1ccc(-c2ccc3ncnc(Nc4ccc(OCc5cccc(F)c5)c(Cl)c4)c3c2)o1` [Lapatinib] the figure was 0.841 (inactive); with `Cc1nc(Nc2ncc(C(=O)Nc3c(C)cccc3Cl)s2)cc(N2CCN(CCO)CC2)n1` [Dasatinib], 1.58 (inactive).
In the case of `N.N.O=C([O-])C[O-].[Pt+2]` [Nedaplatin], the cell viability is 1.18 (inactive).
On the same count and under the same terms, with `Nc1ccn([C@@H]2O[C@H](CO)[C@@H](O)C2(F)F)c(=O)n1` [Gemcitabine] the figure was 0.709 (active); with `CCCCc1nc2cc(/C=C/C(=O)NO)ccc2n1CCN(CC)CC` [Pracinostat], 0.453 (active); with `CNC(=O)c1cc(Oc2ccc(NC(=O)Nc3ccc(Cl)c(C(F)(F)F)c3)c(F)c2)ccn1` [Regorafenib], 0.82 (inactive).
For `Nc1cccc2c1C(=O)N(C1CCC(=O)NC1=O)C2=O` (stereo unspecified) [Pomalidomide], the cell viability was 1.25 (inactive).
Turning to `COc1cc2c(cc1O)CC[C@@H]1[C@@H]2CC[C@]2(C)[C@@H](O)CC[C@@H]12` [2-Methoxyestradiol], the cell viability was 0.985 (inactive).
Regarding `C=CC(=O)Nc1cccc(Nc2nc(Nc3ccc(N4CCN(C(C)=O)CC4)cc3OC)ncc2C(F)(F)F)c1` [Rociletinib], the cell viability was 0.836 (inactive).
